In PubChem BioAssay (EPA / NIEHS):
“And” between values parts separate entries of the source, which are not always exact repeats. Identical values can stand only once. The source made the active and inactive calls. Rule for the calls: active = hit-call score of the fitted dose curve at least 0.9, where 1 is the maximum; inactive = score below 0.9.

What was measured:
[1] = target: CCAAT/enhancer-binding protein beta (Homo sapiens) (UniProt P17676); experiment: ATG_C_EBP_CIS: Attagene CIS-FACTORIAL HepG2 Assay for human CCAAT/Enhancer Binding Protein (C/EBP) beta (AID 2282927); settings: HepG2 Attagene cis-factorial transcription factor reporter; actives raise or lower the signal
How it was run: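 Endogenous transcription factor activity in human liver HepG2 cells is inferred from induction of a CEBPB-linked reporter mRNA. Exposure lasts 24 h; activity is fitted in both directions relative to DMSO.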

[2] = ATG_DR4_LXR_CIS: Attagene CIS-FACTORIAL HepG2 Assay for human Liver X Receptor (LXR), DR4 submotif (AID 2282929); settings: HepG2 Attagene DR4 cis-reporter, mRNA transcription; actives raise or lower the signal
How it was run: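 HepG2 cells were transiently transfected with multiple cis-regulated reporter units and dosed for 24 hours. The DR4 reporter mRNA was quantified by RT-PCR, 6-FAM labelling and capillary electrophoresis. Bidirectional fits used DMSO as baseline.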

[3] = target: Aryl hydrocarbon receptor (Homo sapiens) (UniProt P35869); experiment: ATG_Ahr_CIS: Attagene CIS-FACTORIAL HepG2 Assay for human Aryl Hydrocarbon Receptor (Ahr) (AID 2282930); settings: HepG2 AhR cis-factorial reporter transcription; actives raise or lower the signal
How it was run: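 Transient MRTU transfection of HepG2 → 24 h compound exposure → total RNA, oligo(dT) RT → PCR, 6-FAM extension, HpaI cut → CE fluorescence. DMSO = baseline; bidirectional curve fit.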

[4] = ATG_AP_1_CIS: Attagene CIS-FACTORIAL HepG2 Assay for human Activator Protein 1 (AP-1) (AID 2282931); settings: HepG2 Attagene cis-factorial AP-1 reporter mRNA; actives raise or lower the signal
How it was run: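 HepG2 cells transiently transfected with cis-element-driven reporter transcription units, dosed for 24 hours. Reporter mRNA measured by RT-PCR, 6-FAM labelling, HpaI digestion and capillary electrophoresis. Bidirectional fitting against DMSO baseline.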

[5] = ATG_AP_2_CIS: Attagene CIS-FACTORIAL HepG2 Assay for human Activator Protein 2 (AP-2) (AID 2282932); settings: HepG2 AP-2 cis-reporter, Attagene transcription factor profiling; actives raise or lower the signal
How it was run: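 Step one: transient transfection of HepG2 with reporter transcription units. Step two: 24 h chemical exposure. Step three: RNA extraction, RT-PCR, labelled fragment analysis by capillary electrophoresis; DMSO serves as baseline.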

[6] = ATG_BRE_CIS: Attagene CIS-FACTORIAL HepG2 Assay for human Bone Morphogenetic Protein (BMP) Response Element (BRE) (AID 2282933); settings: HepG2 BMP response element reporter, Attagene transcription factor profiling; actives raise or lower the signal
How it was run: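 After a 24 h chemical treatment, transiently transfected HepG2 cells were lysed for RNA; reporter transcripts were quantified by fluorescent RT-PCR and capillary electrophoresis, normalised to DMSO.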

[7] = target: Retinoic acid receptor alpha (Homo sapiens) (UniProt P10276); experiment: ATG_DR5_RAR_CIS: Attagene CIS-FACTORIAL HepG2 Assay for human Retinoic Acid Receptor Alpha (RARE), DR5 submotif (AID 2282934); settings: HepG2 Attagene cis-factorial RARE DR5 reporter, mRNA; actives raise or lower the signal;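 for AC50: reporter responds to endogenous RAR alpha beta and gamma in HepG2 not RARA alone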
How it was run: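 Transient MRTU transfection of HepG2; 24 h compound treatment; TriZol RNA, oligo(dT) RT, PCR, FAM labelling, capillary electrophoresis. Bidirectional fit vs DMSO. Endogenous TF activity at DR5 RARE.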

[8] = target: Transcription factor E2F1 (Homo sapiens) (UniProt Q01094); experiment: ATG_E2F_CIS: Attagene CIS-FACTORIAL HepG2 Assay for human E2F Transcription Factor 1 (AID 2282935); settings: HepG2 Attagene cis-reporter, E2F reporter RNA transcripts; actives raise or lower the signal
How it was run: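 Total RNA from 24 h-treated, reporter-transfected HepG2 cells undergoes DNase I treatment, oligo(dT) reverse transcription, PCR and 6-FAM primer extension before capillary electrophoresis.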

[9] = ATG_E_Box_CIS: Attagene CIS-FACTORIAL HepG2 Assay for human Enhancer Box (E-box) (AID 2282936); settings: HepG2 E-box cis-reporter transcription, actives raise or lower the signal
How it was run: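 DMSO served as negative control and baseline for bidirectional fitting. Human hepatoma HepG2 cells, transiently transfected with cis-reporter constructs, were dosed 24 h; reporter mRNA read by RT-PCR and capillary electrophoresis.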

Sequence of CCAAT/enhancer-binding protein beta (Homo sapiens) (P17676 whole entry, looked up): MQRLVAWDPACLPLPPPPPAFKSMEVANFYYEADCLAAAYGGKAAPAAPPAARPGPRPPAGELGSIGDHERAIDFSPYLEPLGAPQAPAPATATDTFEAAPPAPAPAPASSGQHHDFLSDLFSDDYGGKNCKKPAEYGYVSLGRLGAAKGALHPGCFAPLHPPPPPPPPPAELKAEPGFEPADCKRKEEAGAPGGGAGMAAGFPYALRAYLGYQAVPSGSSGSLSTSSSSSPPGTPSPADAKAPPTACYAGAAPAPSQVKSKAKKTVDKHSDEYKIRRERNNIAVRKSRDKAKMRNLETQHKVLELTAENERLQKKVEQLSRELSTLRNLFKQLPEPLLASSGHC
Sequence of Retinoic acid receptor alpha (Homo sapiens) (P10276 whole entry, looked up): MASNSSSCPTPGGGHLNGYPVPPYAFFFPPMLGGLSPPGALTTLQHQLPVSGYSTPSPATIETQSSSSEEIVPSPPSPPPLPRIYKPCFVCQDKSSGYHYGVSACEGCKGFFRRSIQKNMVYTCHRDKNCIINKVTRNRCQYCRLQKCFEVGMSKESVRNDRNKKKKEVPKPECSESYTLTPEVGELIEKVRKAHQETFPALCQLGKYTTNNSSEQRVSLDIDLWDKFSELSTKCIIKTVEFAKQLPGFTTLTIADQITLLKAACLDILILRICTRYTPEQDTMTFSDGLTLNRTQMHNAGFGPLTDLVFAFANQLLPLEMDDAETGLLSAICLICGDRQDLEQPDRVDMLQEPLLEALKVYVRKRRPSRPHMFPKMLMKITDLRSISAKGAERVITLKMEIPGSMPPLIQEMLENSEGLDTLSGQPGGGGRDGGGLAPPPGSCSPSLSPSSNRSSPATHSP
Sequence of Transcription factor E2F1 (Homo sapiens) (Q01094 whole entry, looked up): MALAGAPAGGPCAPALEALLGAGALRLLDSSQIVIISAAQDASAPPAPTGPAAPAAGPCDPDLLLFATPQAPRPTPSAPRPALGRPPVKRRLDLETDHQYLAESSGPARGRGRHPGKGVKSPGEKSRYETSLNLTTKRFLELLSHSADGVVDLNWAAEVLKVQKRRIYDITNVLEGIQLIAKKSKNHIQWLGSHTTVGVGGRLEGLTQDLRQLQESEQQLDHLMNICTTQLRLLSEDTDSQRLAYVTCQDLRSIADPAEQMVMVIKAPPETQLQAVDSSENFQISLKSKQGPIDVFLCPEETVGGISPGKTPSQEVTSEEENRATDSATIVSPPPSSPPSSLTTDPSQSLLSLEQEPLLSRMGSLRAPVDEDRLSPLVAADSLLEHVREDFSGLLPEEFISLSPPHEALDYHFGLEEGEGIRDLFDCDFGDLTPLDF
Sequence of Aryl hydrocarbon receptor (Homo sapiens) (P35869 whole entry, looked up): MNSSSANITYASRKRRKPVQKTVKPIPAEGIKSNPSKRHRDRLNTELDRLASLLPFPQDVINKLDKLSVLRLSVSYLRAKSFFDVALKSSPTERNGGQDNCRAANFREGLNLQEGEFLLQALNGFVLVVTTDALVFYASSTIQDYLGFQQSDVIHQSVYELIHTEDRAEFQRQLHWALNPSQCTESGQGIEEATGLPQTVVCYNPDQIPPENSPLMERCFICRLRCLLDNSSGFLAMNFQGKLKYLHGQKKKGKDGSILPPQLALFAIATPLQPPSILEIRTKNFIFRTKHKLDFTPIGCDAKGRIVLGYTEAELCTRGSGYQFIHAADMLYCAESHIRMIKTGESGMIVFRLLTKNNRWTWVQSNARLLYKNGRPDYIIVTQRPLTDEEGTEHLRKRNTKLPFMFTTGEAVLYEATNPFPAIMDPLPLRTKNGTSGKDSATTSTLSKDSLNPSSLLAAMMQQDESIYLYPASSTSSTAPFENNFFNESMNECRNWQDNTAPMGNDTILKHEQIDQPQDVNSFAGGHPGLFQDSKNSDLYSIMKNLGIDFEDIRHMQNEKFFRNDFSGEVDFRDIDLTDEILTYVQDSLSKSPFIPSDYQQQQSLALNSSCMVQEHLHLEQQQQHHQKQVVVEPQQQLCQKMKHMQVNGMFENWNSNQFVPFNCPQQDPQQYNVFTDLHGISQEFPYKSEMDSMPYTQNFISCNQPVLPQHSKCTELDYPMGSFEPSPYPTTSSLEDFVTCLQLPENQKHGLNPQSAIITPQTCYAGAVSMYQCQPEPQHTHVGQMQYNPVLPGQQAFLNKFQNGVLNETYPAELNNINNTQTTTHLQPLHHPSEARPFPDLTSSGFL

Structure (SMILES)	AC50 [1]	outcome [2]	AC50 [3]	AC50 [4]	outcome [5]	AC50 [6]	outcome [7]	outcome [8]	outcome [9]	outcome [1]	outcome [3]	outcome [4]	outcome [6]	AC50 [2]	AC50 [7]	AC50 [9]
N#Cc1c(-c2ccc(Cl)cc2)[nH]c(C(F)(F)F)c1Br	34.2 nM (active)	inactive	0.0823 µM (active)	0.0823 µM (active)	inactive	8.08 µM (active)	inactive	inactive	inactive							
FC(F)(F)c1ccc(Cl)cc1							inactive	inactive	inactive	inactive	inactive	inactive	inactive			
CCOP(=S)(S)OCC		inactive					inactive	inactive	inactive	inactive	inactive	inactive	inactive			
CC(O)C#N (stereo not drawn)		inactive			inactive		inactive	inactive	inactive	inactive	inactive	inactive	inactive			
O=S(=O)(F)C(F)(F)C(F)(F)C(F)(F)C(F)(F)C(F)(F)C(F)(F)C(F)(F)C(F)(F)F		inactive					inactive	inactive	inactive	inactive	inactive	inactive	inactive			
O=C(O)C(Cl)Cl					inactive			inactive	inactive	inactive	inactive	inactive	inactive			
CCCCC(CC)COC(=O)c1c(Br)c(Br)c(Br)c(Br)c1C(=O)OCC(CC)CCCC (stereo not drawn)		inactive			inactive		inactive	inactive	inactive	inactive	inactive	inactive	inactive			
O=C(O)CF		inactive						inactive	inactive	inactive	inactive	inactive	inactive			
C=CC(=O)OCC(F)(F)C(F)F							inactive	inactive	inactive	inactive	inactive	inactive	inactive	67 µM (active)		
Nc1ccc2ccccc2c1		inactive	7.38 µM (active)		inactive		inactive	inactive	inactive	inactive		inactive	inactive			
O=S(=O)(c1ccc(O)cc1)c1ccc(O)cc1		inactive					inactive	inactive	inactive	inactive	inactive	inactive	inactive			
O=S1(=O)OCC2C(CO1)C1(Cl)C(Cl)=C(Cl)C2(Cl)C1(Cl)Cl (stereo not drawn)			2.9 µM (active)					inactive		inactive		inactive	inactive	8.33 µM (active)	171 µM (active)	26.5 µM (active)
OCC1CO1 (stereo not drawn)		inactive			inactive			inactive	inactive	inactive	inactive	inactive	inactive			
C/C(=N\NC(=O)Nc1cc(F)cc(F)c1)c1ncccc1C(=O)O			57.2 µM (active) and 46.1 µM (active)		inactive			inactive	inactive	inactive		inactive	inactive			
Cc1ccc(C(=O)Cl)cc1					inactive		inactive	inactive	inactive	inactive	inactive	inactive	inactive			
[N-]=[N+]=[N-]		inactive			inactive			inactive	inactive	inactive		inactive	inactive			
O=C(O)C(F)(OC(F)(F)C(F)(F)C(F)(F)F)C(F)(F)F (stereo not drawn)		inactive					inactive	inactive	inactive	inactive	inactive	inactive	inactive			
CC(C)Nc1ccc(Nc2ccccc2)cc1				60 µM (active)			inactive	inactive		inactive	inactive		inactive	32.4 µM (active)		54.8 µM (active)
CCCN(CCC)c1c([N+](=O)[O-])cc(C(C)C)cc1[N+](=O)[O-]				130 µM (active)			inactive	inactive	inactive	inactive	inactive		inactive	5.57 µM (active)		
Cc1ccc(O)cc1C		inactive			inactive		inactive	inactive	inactive	inactive	inactive		inactive			
CCCCC(CC)COP(=O)(Oc1ccccc1)Oc1ccccc1 (stereo not drawn)			17.8 µM (active)	29.5 µM (active)	inactive	21.4 µM (active)	inactive	inactive	inactive	inactive				26.1 µM (active)		
CC(C)(C)OOC(C)(C)C					inactive			inactive	inactive	inactive	inactive	inactive	inactive			
c1ccc2c(c1)sc1ccccc12		inactive					inactive	inactive	inactive	inactive	inactive	inactive	inactive			
FC(F)(F)C(F)(C(F)(F)F)C(F)(F)C(F)(F)CC1CO1 (stereo not drawn)		inactive			inactive		inactive	inactive	inactive	inactive	inactive	inactive	inactive			
CCCCc1ccc(O)cc1		inactive		148 µM (active)	inactive		inactive	inactive	inactive	inactive	inactive		inactive			
COC(N)=O		inactive			inactive		inactive	inactive	inactive	inactive	inactive	inactive	inactive			
c1ccc(OP(Oc2ccccc2)Oc2ccccc2)cc1					inactive			inactive	inactive	inactive	inactive	inactive	inactive			
CCCCOCCOP(=O)(OCCOCCCC)OCCOCCCC		inactive			inactive		inactive	inactive	inactive	inactive		inactive	inactive			
CC(=O)CCc1ccc2c(c1)OCO2					inactive		inactive	inactive	inactive	inactive	inactive	inactive	inactive			
